The list is not random: actives were taken first. Their share in the collection is about 9.6%.
L major viab – Leishmania major promastigote growth inhibition. hit rate 9% among 200,000. Leishmania major promastigotes, resazurin fluorescence viability. inhibition, % at 10 µM. AID 1063; in the data active = inhibition above about 50%;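 also: promastigotes grown with compound for 44 hours at 28 °C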
Insulin prom up – MIN6 insulin promoter up-regulation | MIN6 insulin promoter-GFP reporter, high-content imaging; hits give high values | z-score at 5 µM | hit rate 0.3% among 190,000 | AID 1625;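 active = z-score above 3 at 5 µM with at least 500 cells counted in the well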
Autophagy mod – autophagy modulation, high-content screen; MEF GFP-LC3 puncta imaging; test concentration mostly 10 µM; calls only at 10 µM (by protocol); hit rate 0.98% among 190,000; AID 463193;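 active = percentage of spot-positive cells more than 3 SD above its plate mean, without a fluorescence outlier flag or 80% toxicity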;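 also: spot-positive cell cutoff set from DMSO-treated cells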
HCT116 PTEN-null – growth suppressors of cells with PTEN tumor suppressor deletion | HCT116 PTEN-null viability, CellTiter-Glo, 60 h; hits give low values | viability, % at 10 µM | hit rate 1.2% among 140,000 | AID 827;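 active = viability at or below a set limit, 4 SD under the median of all tested compounds, cut at about 3.7% in these data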;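 also: PTEN knockout HCT116 line with beta catenin targeted HCT116 as companion control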
HCT116 bCat-KO – beta-catenin-lacking colon tumor cell growth suppression | viability, % at 10 µM | HCT116 beta-catenin knockout viability, CellTiter-Glo, 60 h; hits give low values | hit rate 1.5% among 140,000;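 active = viability at or under a set limit, the compound median less 4 SD, cut at about 6% in these data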;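 also: 0% = Hyamine 1622 control at 20 µM and 100% = untreated cell control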
INS promoter inh – TRM-6 insulin promoter activity inhibition | TRM-6 cells (human fetal islet line), insulin promoter-eGFP reporter, imaging; reporter expression induced with tamoxifen | inhibition, % at 2 µM | hit rate 0.9% among 130,000;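 active = inhibition above the mean plus 3 SD, with well images judged a real hit on visual review, cut at about 60% in these data, passing the limit was not always enough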
Numbers without * were called inactive; i = inactive; ? = inconclusive; · = no result shown; + = active, no number.

SMILES	L major viab	Insulin prom up	Autophagy mod	HCT116 PTEN-null	HCT116 bCat-KO	INS promoter inh
CCC(C)(C)n1nnnc1C(c1cc2ccc(C)cc2[nH]c1=O)N(Cc1cccnc1)Cc1ccco1 (stereo unspecified)	83*	0.61	i	65	70	·
O=C(O)c1cc(=O)c2cc(Cl)ccc2o1	0	0.14	i	102	95	-6
CN1/C(=C\C=N\NC(=O)c2ccc(O)cc2)C(C)(C)c2ccccc21	86*	?	i	36	31	-34
COc1cc(NC(=O)C(=O)N2CCN(C)CC2)c(OC)cc1Cl	·	-0.14	·	·	·	·
O=C(N/N=C\C=C\c1ccc2c(c1)OCO2)C1COc2cc3ccccc3cc2O1 (stereo unspecified)	32	0.27	i	72	75	-62
CCCCC(=O)Nc1ccc(C(=O)NNC(=S)NC(=O)c2ccco2)cc1	6	0.02	i	·	·	·
O=C(C1=C[C@@H](C2CC2)C[C@@H](OCc2ccc(CO)cc2)O1)N1CCN(Cc2ccc3c(c2)OCO3)CC1	21	-0.09	i	·	·	·
CCC(C)NC(=S)Nc1ccc2nc(N3CCN(CC)CC3)cc(C)c2c1 (stereo unspecified)	94*	0	i	·	·	·
CCC1=Nc2cc(C(=O)NCCCOC)ccc2Sc2ccccc21	19	-0.94	+	15	21	-94
C=CCn1c(=O)c2c3c(sc2n2c(Nc4ccc(C(=O)OCC)cc4)nnc12)CCCC3	94*	·	i	78	85	14
O=C(/C=C/c1ccccc1Cl)Nc1ccncc1	100*	-0.98	i	77	58	-57
C=CCOC(=O)Nc1snnc1C	2	0.27	i	99	87	-56
CCOCc1nnc(NC(=O)COC)s1	-5	-1	i	96	96	-23
Cc1ccc(N=Nc2ccc(O)c3ncccc23)cc1	100*	?	i	12	18	-123
O=C(COC(=O)C1CCN(S(=O)(=O)c2ccccc2C(F)(F)F)CC1)NCc1ccc(F)cc1	-8	0.17	i	107	96	43
Cc1cc(C(=O)NCCN2CCOCC2)ccc1[N+](=O)[O-]	5	0.04	i	·	·	-83
O=C(Nc1ccc(Br)cc1)c1cccnc1N1CCCCC1	3	0.2	i	85	80	-34
CCN1C(=O)S/C(=C/c2cn(C)c3ccccc23)C1=O	82*	0.13	i	91	88	-31
CC(C)Cc1ccc(S(=O)(=O)N2CCCC2)cc1	-3	-0.5	i	92	87	37
Cc1ccc2sc(N(CCCN(C)C)C(=O)c3ccc(Br)s3)nc2c1C	95*	-0.46	i	·	·	·
O=C(Nc1ccc(OC(F)F)cc1)Nc1cccc(C(F)(F)F)c1	-3	1.9	i	3.1*	2.3*	-43
Nc1nc(CSc2ccccc2)nc(N2CCCCC2)n1	0	-0.79	i	·	·	·
CC1CCN(Cc2ccc(-c3nnn(CC(=O)NC4CCCCC4)n3)cc2)CC1	15	0.5	i	·	·	·
CCN1CCN(C(=O)c2ccc(CN(c3ccccc3)S(=O)(=O)c3ccccc3)cc2)CC1	80*	0.21	i	93	84	-14
Cc1nc(NC(=S)NC(=O)c2ccccc2)sc1C	·	0.23	·	·	·	·
SMILES	L major viab	Insulin prom up	Autophagy mod	HCT116 PTEN-null	HCT116 bCat-KO	INS promoter inh
CC1(C)CCN(Cc2ccccc2)C1CC#N (stereo unspecified)	44	1.4	i	100	107	·
CC(C)OC(=O)/C(C#N)=C/c1cn(C)c2ccccc12	·	-0.04	·	·	·	·
Cn1c(-c2c(N)n(C3CCCC3)c3nc4ccccc4nc23)nc2ccccc21	-18	0.13	+	72	76	-60
CCN(CC)CCNc1nc2cc(OC)c(OC)cc2c2nc(-c3ccccc3)nn12	100*	-0.55	i	1.2*	1.7*	-12
CCOC(=O)c1c(COc2ccccc2)oc2ccc(O)cc12	-3	-0.26	i	114	112	-6
Cc1ccc(NC(=S)NCC23C=CC(O2)C2C(=O)N(c4ccc(C)cc4)C(=O)C23)cc1 (stereo unspecified)	92*	-0.58	i	93	91	58
CO/N=C(/CS(=O)(=O)c1ccc(C)cc1)c1ccc(OC)cc1	80*	0.51	i	83	77	-3
CCN1CCN(Cc2c(O)ccc3c(=O)c(-c4ccc(OC)c(OC)c4)c(C)oc23)CC1	100*	-0.99	i	100	101	23
COC(=O)c1ccc(/C=C/C(=O)c2cccc(OC)c2)cc1	5	0.02	i	1.9*	2.1*	-413
CN1C(=O)c2ccccc2Sc2ccc(NC(=O)N3CCCC3)cc21	9	0.22	i	98	102	-36
O=C(NCCCn1ccnc1)c1ccncc1	0	1.5	i	93	102	11
CCOc1cc(S(=O)(=O)N2CC=C(c3ccc(F)cc3)CC2)c(OCC)cc1-n1cnnn1	62*	1	i	34	38	-109
S=C(NC1CCCC1)N1CCN(c2cccc(Cl)c2)CC1	-7	-0.04	i	·	·	·
CC(C)(C)c1ccc(S(=O)(=O)N2CCCCC2)cc1	92*	-0.36	i	82	80	-21
O=C(Nc1ccccc1)C1=C[C@@H](c2ccc(C(F)(F)F)cc2)C[C@@H](OCc2ccc(CO)cc2)O1	65*	-1.1	i	·	·	·
Cc1ccc2[nH]cc(C(=O)CCl)c2c1	81*	-0.1	i	2.3*	2.8*	-4
O=C(NCCc1nc2ccccc2[nH]1)c1cc([N+](=O)[O-])cc([N+](=O)[O-])c1	98*	1	i	76	87	·
O=c1c(Br)c(Br)cnn1-c1ccccc1	101*	?	i	·	·	·
COc1cc(CNC23CC4CC(CC(C4)C2)C3)ccc1OCc1ccccc1	79*	-0.77	i	·	·	-19
COc1ccccc1N(C)S(=O)(=O)c1ccc(C(=O)OC(C)C(=O)NCc2ccc3c(c2)OCO3)cc1 (stereo unspecified)	98*	0.38	i	·	·	·
Cn1cccc1Cc1nnc(SCC(=O)Nc2ccc(F)cc2F)n1-c1ccc(F)cc1	1	0.29	·	93	81	·
